Experimental data published in paper PMC11062922 (Nature Chemical Biology, 2023).
Read-outs that look alike come from different tables or passages of the source.

Tests used:
Parameters in all cases: species or system human, MV4-11 + K-562 + COLO205 + SK-N-BE2 + OVCAR-8
CDK7 = details: read-out: apparent Kd, n = 1
DYRK1A = details: read-out: apparent Kd, compound concentrations: 100 nM and 1000 nM (sheet 'Samples'), n = 1
FER = details: read-out: apparent Kd, n = 1
FLT3 = details: read-out: apparent Kd, n = 1
LATS1 = details: read-out: apparent Kd, n = 1
MARK4 = details: read-out: apparent Kd, n = 1
MYLK3 = details: read-out: apparent Kd, n = 1
PLK4 = details: read-out: apparent Kd, n = 1
PRKCD = details: read-out: apparent Kd, n = 1
PRKCQ = details: read-out: apparent Kd, n = 1
PRKD2 = details: read-out: apparent Kd, compound concentrations: 100 nM and 1000 nM (sheet 'Samples'), n = 1
PRKD3 = details: read-out: apparent Kd, compound concentrations: 100 nM and 1000 nM (sheet 'Samples'), n = 1
PTK2B = details: read-out: apparent Kd, n = 1
PTK2 = details: read-out: apparent Kd, n = 1
RPS6KA6 = details: read-out: apparent Kd, n = 1
STK10 = details: read-out: apparent Kd, n = 1
CDKL5 = details: read-out: apparent Kd; compound concentrations: 100 nM and 1000 nM (sheet 'Samples'), CATDS: 7.5103535509973398E-3; n = 1
ERCC2 = details: read-out: apparent Kd, n = 1
PRKAA1 = details: read-out: apparent Kd, n = 1
[1] = compound concentrations:100 nM and 1000 nM (sheet 'Samples')

Question: For Cn1ncc2c(N)ncnc21 [SKF-18267], which potency estimated from few doses (CDK7; compound concentrations: 100 nM and 1000 nM (sheet 'Samples'), CATDS: 5.5514862333248096E-3) is on record?
Answer: The potency estimated from few doses was 667 nM.

Question: And the potency estimated from few doses (DYRK1A; CATDS: 3.77369052298554E-3)?
Answer: Its potency estimated from few doses is 1560 nM.

Question: And the potency estimated from few doses (FER; compound concentrations: 100 nM and 1000 nM (sheet 'Samples'), CATDS: 5.4218087868892397E-3)?
Answer: The potency estimated from few doses was 697 nM.

Question: And the potency estimated from few doses (FLT3; compound concentrations: 100 nM and 1000 nM (sheet 'Samples'), CATDS: 6.0970372773572496E-3)?
Answer: The potency estimated from few doses was 564 nM.

Question: And the potency estimated from few doses (LATS1; compound concentrations: 100 nM and 1000 nM (sheet 'Samples'), CATDS: 3.8471015452543802E-3)?
Answer: Its potency estimated from few doses is 1480 nM.

Question: And the potency estimated from few doses (MARK4; compound concentrations: 100 nM and 1000 nM (sheet 'Samples'), CATDS: 3.8950662850455102E-3)?
Answer: Its potency estimated from few doses is 1430 nM.

Question: What about the potency estimated from few doses (MYLK3; compound concentrations: 100 nM and 1000 nM (sheet 'Samples'), CATDS: 3.9686163384318402E-3) of the same molecule?
Answer: Its potency estimated from few doses is 1360 nM.

Question: What about the potency estimated from few doses (PLK4; compound concentrations: 100 nM and 1000 nM (sheet 'Samples'), CATDS: 4.9790098691835901E-3) of the same molecule?
Answer: The potency estimated from few doses was 821 nM.

Question: And the potency estimated from few doses (PRKCD; compound concentrations: 100 nM and 1000 nM (sheet 'Samples'), CATDS: 3.5352355938645099E-3)?
Answer: Its potency estimated from few doses is 1880 nM.

Question: And the potency estimated from few doses (PRKCQ; compound concentrations: 100 nM and 1000 nM (sheet 'Samples'), CATDS: 3.4517086035176399E-3)?
Answer: Its potency estimated from few doses is 2030 nM.

Question: And the potency estimated from few doses (PRKD2; CATDS: 4.0514258518823199E-3)?
Answer: The potency estimated from few doses was 1290 nM.

Question: What about the potency estimated from few doses (PRKD3; CATDS: 4.0252223893410396E-3) of the same molecule?
Answer: The potency estimated from few doses was 1320 nM.

Question: And the potency estimated from few doses (PTK2B; compound concentrations: 100 nM and 1000 nM (sheet 'Samples'), CATDS: 7.2672167282142302E-3)?
Answer: The potency estimated from few doses was 423 nM.

Question: And the potency estimated from few doses (PTK2; compound concentrations: 100 nM and 1000 nM (sheet 'Samples'), CATDS: 4.9483549300151902E-3)?
Answer: Its potency estimated from few doses is 831 nM.

Question: What about the potency estimated from few doses (RPS6KA6; compound concentrations: 100 nM and 1000 nM (sheet 'Samples'), CATDS: 7.1387563408407901E-3) of the same molecule?
Answer: Its potency estimated from few doses is 435 nM.

Question: What about the potency estimated from few doses (STK10; compound concentrations: 100 nM and 1000 nM (sheet 'Samples'), CATDS: 3.6177977688347301E-3) of the same molecule?
Answer: Its potency estimated from few doses is 1760 nM.

Question: Which potency estimated from few doses (STK10; compound concentrations: 100 nM and 1000 nM (sheet 'Samples'), CATDS: 3.2691719677524503E-2) does the source give for Cc1ccc(Nc2ccnc(Nc3ccc4c(c3)CS(=O)(=O)C4)n2)cc1O.Cl [GW579362A] here?
Answer: The potency estimated from few doses was 950 nM.

Question: With CCOC(=O)N1CCC(n2cnc(-c3ccc(F)cc3)c2-c2ccnc(N)n2)CC1 [SB-219952] as the molecule, how does the potency estimated from few doses (CDK7; compound concentrations: 100 nM and 1000 nM (sheet 'Samples'), CATDS: 2.08118175664989E-2) read?
Answer: The potency estimated from few doses was 201 nM.

Question: What about the potency estimated from few doses (CDKL5) of the same molecule?
Answer: Its potency estimated from few doses is 2170 nM.

Question: What about the potency estimated from few doses (DYRK1A; CATDS: 7.51253046880054E-3) of the same molecule?
Answer: Its potency estimated from few doses is 2170 nM.

Question: What about the potency estimated from few doses (ERCC2; compound concentrations: 100 nM and 1000 nM (sheet 'Samples'), CATDS: 2.0109331844810101E-2) of the same molecule?
Answer: Its potency estimated from few doses is 213 nM.

Question: And the potency estimated from few doses (FER; compound concentrations: 100 nM and 1000 nM (sheet 'Samples'), CATDS: 1.3888971219533201E-2)?
Answer: The potency estimated from few doses was 416 nM.

Question: And the potency estimated from few doses (FLT3; compound concentrations: 100 nM and 1000 nM (sheet 'Samples'), CATDS: 8.0965887805869007E-3)?
Answer: The potency estimated from few doses was 1630 nM.

Question: And the potency estimated from few doses (LATS1; compound concentrations: 100 nM and 1000 nM (sheet 'Samples'), CATDS: 8.0711896225058692E-3)?
Answer: Its potency estimated from few doses is 1650 nM.

Question: And the potency estimated from few doses (MYLK3; compound concentrations: 100 nM and 1000 nM (sheet 'Samples'), CATDS: 7.2973663588222501E-3)?
Answer: The potency estimated from few doses was 2470 nM.

Question: What about the potency estimated from few doses (PLK4; compound concentrations: 100 nM and 1000 nM (sheet 'Samples'), CATDS: 1.18225591983295E-2) of the same molecule?
Answer: The potency estimated from few doses was 582 nM.

Question: What about the potency estimated from few doses (PRKAA1; compound concentrations: 100 nM and 1000 nM (sheet 'Samples'), CATDS: 1.3066263921832201E-2) of the same molecule?
Answer: The potency estimated from few doses was 471 nM.

Question: And the potency estimated from few doses (PRKCD; compound concentrations: 100 nM and 1000 nM (sheet 'Samples'), CATDS: 8.2492592697018703E-3)?
Answer: Its potency estimated from few doses is 1530 nM.

Question: What about the potency estimated from few doses (PRKD2; CATDS: 9.3127707603308692E-3) of the same molecule?
Answer: Its potency estimated from few doses is 1050 nM.

Question: And the potency estimated from few doses (PRKD3; CATDS: 8.3087862400952096E-3)?
Answer: Its potency estimated from few doses is 1490 nM.

Question: What about the potency estimated from few doses (PTK2B; compound concentrations: 100 nM and 1000 nM (sheet 'Samples'), CATDS: 1.55357941259002E-2) of the same molecule?
Answer: Its potency estimated from few doses is 336 nM.

Question: What about the potency estimated from few doses (PTK2; compound concentrations: 100 nM and 1000 nM (sheet 'Samples'), CATDS: 1.3544498558995E-2) of the same molecule?
Answer: The potency estimated from few doses was 438 nM.

Question: And the potency estimated from few doses (RPS6KA6; compound concentrations: 100 nM and 1000 nM (sheet 'Samples'), CATDS: 1.4323736759091399E-2)?
Answer: The potency estimated from few doses was 392 nM.

Question: What about the potency estimated from few doses (STK10; compound concentrations: 100 nM and 1000 nM (sheet 'Samples'), CATDS: 9.6073353466608804E-3) of the same molecule?
Answer: The potency estimated from few doses was 964 nM.

Question: CN(c1ccc(NC(=O)Nc2cccc(Cl)c2)cc1)c1ccnc(N)n1.Cl [GW830707A] was tested. Which potency estimated from few doses (CDK7; compound concentrations: 100 nM and 1000 nM (sheet 'Samples'), CATDS: 2.70910980037193E-2) did it give?
Answer: Its potency estimated from few doses is 25.3 nM.

Question: What about the potency estimated from few doses (ERCC2; compound concentrations: 100 nM and 1000 nM (sheet 'Samples'), CATDS: 2.8634029570059099E-2) of the same molecule?
Answer: Its potency estimated from few doses is 22.5 nM.

Question: And the potency estimated from few doses (FER; compound concentrations: 100 nM and 1000 nM (sheet 'Samples'), CATDS: 3.09824946210665E-2)?
Answer: Its potency estimated from few doses is 19.3 nM.

Question: What about the potency estimated from few doses (PRKAA1; compound concentrations: 100 nM and 1000 nM (sheet 'Samples'), CATDS: 2.0241658974681501E-2) of the same molecule?
Answer: Its potency estimated from few doses is 51.3 nM.

Question: And the potency estimated from few doses (PTK2B; compound concentrations: 100 nM and 1000 nM (sheet 'Samples'), CATDS: 2.3206005567305101E-2)?
Answer: The potency estimated from few doses was 35.9 nM.

Question: What about the potency estimated from few doses (PTK2; compound concentrations: 100 nM and 1000 nM (sheet 'Samples'), CATDS: 2.6556868558213102E-2) of the same molecule?
Answer: The potency estimated from few doses was 26.4 nM.

Question: And the potency estimated from few doses (RPS6KA6; compound concentrations: 100 nM and 1000 nM (sheet 'Samples'), CATDS: 2.8909241119288599E-2)?
Answer: The potency estimated from few doses was 22.1 nM.

Question: How did the potency estimated from few doses (FER; [1]) turn out when CNC(=O)c1ccccc1Nc1nc(Nc2ccc(N3CCOCC3)cc2)ncc1Cl.Cl [GSK1576028A] was run?
Answer: The potency estimated from few doses was 484 nM.

Question: And the potency estimated from few doses (FLT3; [1])?
Answer: The potency estimated from few doses was 616 nM.

Question: And the potency estimated from few doses (LATS1; [1])?
Answer: The potency estimated from few doses was 132 nM.

Question: And the potency estimated from few doses (MARK4; [1])?
Answer: The potency estimated from few doses was 1370 nM.

Question: What about the potency estimated from few doses (MYLK3; [1]) of the same molecule?
Answer: Its potency estimated from few doses is 786 nM.

Question: What about the potency estimated from few doses (PLK4; [1]) of the same molecule?
Answer: The potency estimated from few doses was 13.4 nM.

Question: And the potency estimated from few doses (PRKAA1; [1])?
Answer: The potency estimated from few doses was 629 nM.

Question: And the potency estimated from few doses (PTK2B; [1])?
Answer: The potency estimated from few doses was 41.8 nM.

Question: What about the potency estimated from few doses (PTK2; [1]) of the same molecule?
Answer: The potency estimated from few doses was 8.08 nM.

Question: What about the potency estimated from few doses (STK10; [1]) of the same molecule?
Answer: The potency estimated from few doses was 681 nM.

Question: Which results are given for Fc1ccc(-c2c(-c3ccncc3)[nH]c3cccnc23)cc1 [RO1153853-000]?
Answer: potency estimated from few doses (PRKD2; CATDS: 5.7434995830704397E-2): 1020 nM; potency estimated from few doses (PRKD3; CATDS: 5.1990975037574202E-2): 1420 nM

Question: Which results are given for NCCNS(=O)(=O)c1ccc(-c2ccnc3[nH]ccc23)cc1 [GSK977617A]?
Answer: potency estimated from few doses (CDK7; [1]): 159 nM; potency estimated from few doses (ERCC2; [1]): 203 nM; potency estimated from few doses (FER; [1]): 238 nM; potency estimated from few doses (LATS1; [1]): 121 nM; potency estimated from few doses (MYLK3; [1]): 996 nM; potency estimated from few doses (PLK4; [1]): 584 nM; potency estimated from few doses (PRKAA1; [1]): 453 nM; potency estimated from few doses (PRKCD; [1]): 1080 nM; potency estimated from few doses (PRKCQ; [1]): 1950 nM; potency estimated from few doses (PTK2B; [1]): 335 nM; potency estimated from few doses (PTK2; [1]): 343 nM; potency estimated from few doses (RPS6KA6; [1]): 373 nM; potency estimated from few doses (STK10; [1]): 2400 nM
